Assay results as given in PubChem BioAssay (Tox21).
Several values for one entry are separate records, joined by “and”; a condition that tells them apart may be missing. Equal entries are not always repeated. Inconclusive results are not listed. Some structures have more than one record in an assay (separate samples or runs), and their calls can disagree. Activity calls are given as the source filed them. Unless noted, calls come from the whole dose curve.

Key:
[1] = Nuclear factor erythroid 2-related factor 2/antioxidant responsive element (Nrf2/ARE) small molecule agonists: qHTS cell viability counter screen in human keratinocytes (AID 1919968; active = well fitted curve in the direction sought with a large enough effect in the repeat runs; an effect the other way counts as inactive or inconclusive; note: nearly all actives have a fitted effect of over 55% in size; note: potency is the fitted concentration of half-maximal effect); details: KeratinoSens HaCaT ARE cells viability, CellTiter-Fluor, 24 h; series mostly up to 92.4 µM
Summary of the method: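 Measured as CellTiter-Fluor fluorescence, this readout tracks cytotoxicity in the same wells as the ARE-luciferase screen. HaCaT reporter cells (1,500/well) received compounds after a 5 h pre-incubation and were exposed for 23 h.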

[2] = Nuclear factor erythroid 2-related factor 2/antioxidant responsive element (Nrf2/ARE) small molecule agonists: luciferase reporter gene qHTS assay in human keratinocytes (AID 1919969); details: KeratinoSens HaCaT ARE-luciferase, luminescence, 24 h; series mostly up to 92.4 µM; note: nearly all actives have a fitted effect of over 35% in size; note: potency is the fitted concentration of half-maximal effect
[3] = molecular target: Gonadotropin-releasing hormone receptor (Homo sapiens) (UniProt P30968); assay: Human gonadotropin-releasing hormone receptor (GnRHR) small molecule agonists, calcium flux assay in GnRHR-HEK293 cells (AID 1920063); details: calcium flux fluorescence, agonist mode; series mostly up to 57.6 µM; note: nearly all actives have a fitted effect of over 35% in size
Summary of the method: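 Fluorescence kinetics (480 nm excitation, 540 nm emission; 3 min, 1 s steps) report calcium mobilisation in human GnRHR-HEK293 cells in agonist mode. Dye incubation: 1 h, 37 C.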

[4] = molecular target: KiSS-1 receptor (Homo sapiens) (UniProt Q969F8); assay: Human kisspeptin (KISS1R) small molecule agonists, calcium flux assay in KISS1R-HEK293 cells (AID 1920064; active = well fitted curve in the direction sought with a large enough effect in the repeat runs; an effect the other way counts as inactive or inconclusive); details: KISS1R-HEK293, calcium flux fluorescence, agonist; series mostly up to 76.8 µM
Summary of the method: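 Measures KISS1R agonism through calcium-sensitive dye fluorescence in stably transfected HEK293 cells, read for 3 min after pin-tool compound delivery; 15-point titrations in triplicate.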

[5] = G protein-coupled receptor (GPCR) small molecule agonists, calcium flux assay: HEK293 wild type cell line counter screen (AID 1920065); details: HEK293 WT calcium flux, fluorescence, agonist mode; series mostly up to 57.6 µM
Summary of the method: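 Readout: fluorescence at 480 nm excitation/540 nm emission, sampled at 1 s intervals for 3 min. Cells had been cultured 18 h, then dye-loaded 1 h at 37 C before compound or ATP addition.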

[6] = p53 small molecule agonists, cell-based qHTS assay with human liver microsomes: qHTS cell viability counter screen (AID 1963579); details: p53RE-bla HCT-116 viability, ATP luminescence, 16 h, HLM; series mostly up to 66 µM; note: nearly all actives have a fitted effect of over 45% in size; note: potency is the fitted concentration of half-maximal effect
Summary of the method: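 Seed p53RE-bla cells at 4,000 per well; incubate 5 h at 37 C; add compound, human liver microsomes and NADPH; incubate 16 h at 37 C; add CellTiter-Glo; after 30 min at room temperature, read luminescence.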

[7] = p53 small molecule agonists, cell-based qHTS assay with rat liver microsomes: qHTS cell viability counter screen (AID 1963580); details: p53RE-bla HCT-116 + rat microsomes, ATP viability, 16 h; series mostly up to 66 µM; note: nearly all actives have a fitted effect of over 45% in size; note: potency is the fitted concentration of half-maximal effect
Summary of the method: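 p53RE-bla HCT-116 cells (4,000/well) rested 5 h at 37 C, then given Tox21 compounds in DMSO with rat liver microsomes (0.5 mg/mL final) plus NADPH (0.5 mg/mL final) for 16 h at 37 C. Viability read by CellTiter-Glo luminescence after 30 min at room temperature.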

[8] = p53 small molecule agonists, cell-based qHTS assay: qHTS cell viability counter screen (AID 1963581); details: p53RE-bla HCT-116 viability, ATP luminescence, 16 h; series mostly up to 66 µM; note: nearly all actives have a fitted effect of over 45% in size
Summary of the method: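 In the same plates used for the p53 bla reporter, HCT-116 cells given compounds for 16 h at 37 C received CellTiter-Glo; luminescence was recorded 30 min later at room temperature.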

[9] = cAMP Responsive Elements (CRE) small molecule agonists, cell-based qHTS assay (AID 1963590); details: CRE-bla HEK293T, beta-lactamase FRET ratio, 3 h; series mostly up to 92.4 µM
Summary of the method: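 Cell line: CRE-bla HEK 293T; medium DMEM/10% dialyzed FBS/0.1 mM NEAA/1 mM pyruvate/25 mM HEPES; 3 h compound exposure; beta-lactamase FRET readout after 2 h substrate loading at RT.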

[10] = cAMP Responsive Elements (CRE) small molecule antagonists, cell-based qHTS assay (AID 1963591; active = well fitted inhibition curve with a large enough effect in the signal ratio in the repeat runs, not every such curve was filed as active; the % refers to the signal ratio; note: potency is the fitted concentration of half-maximal effect); details: CRE-bla HEK293T, beta-lactamase FRET ratio; series mostly up to 92.4 µM
Summary of the method: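 Inhibition of NKH477-driven (0.25 uM final) CRE-beta-lactamase signal in HEK293T cells, 3 h compound exposure at 37 °C, detected by FRET substrate fluorescence.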

[11] = molecular target: Beta-2 adrenergic receptor (Homo sapiens) (UniProt P07550); assay: Adrenergic beta2 receptor (ADRB2) small molecule antagonists, cell-based qHTS assay (AID 1963592); details: CHO-ADRB2 cells, isoproterenol-stimulated cAMP HTRF ratio, 0.5 h; series mostly up to 92.4 µM; note: nearly all actives have a fitted effect of over 50% in size; note: potency is the fitted concentration of half-maximal effect
Summary of the method: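 Cells (CHO, stable ADRB2 overexpression) incubated 18-20hr at 37C; compounds added from DMSO; agonist mix (1nM isoproterenol, 100uM IBMX, 25uM Ro-20-1724) added; 0.5hr RT; d2-cAMP and anti-cAMP-cryptate added; 1hr RT; 665/615 nm read.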

[12] = molecular target: Beta-2 adrenergic receptor (Homo sapiens) (UniProt P07550); assay: Adrenergic beta2 receptor (ADRB2) small molecule agonists, cell-based qHTS assay (AID 1963593); details: CHO-ADRB2 cells, cAMP HTRF, 30 min; series mostly up to 92.4 µM;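 note: CHO cells stably overexpressing human ADRB2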
Summary of the method: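 CHO cells stably over-expressing ADRB2 were plated overnight at 37C, then dosed with compounds plus a stimulation mix containing 100uM IBMX and 25uM Ro-20-1724 for 0.5hr at room temperature. cAMP was measured by HTRF competition, 1hr.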

[13] = molecular target: D(2) dopamine receptor (Homo sapiens) (UniProt P14416); assay: Dopamine D2 receptor (DRD2) small molecule agonists, cell-based qHTS assay (AID 1963594); details: HEK293-DRD2 cAMP HTRF, agonist mode, 30 min; series mostly up to 92.4 µM; note: nearly all actives have a fitted effect of over 35% in size
Summary of the method: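 HEK293 cells stably expressing DRD2 were cultured 24 h at 37 C, then given Ro20-1724 (0.1 mM final) and compounds for 10 min at room temperature. NKH477 (200nM) was then added for 30 min. cAMP was read by HTRF.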

[14] = molecular target: D(2) dopamine receptor (Homo sapiens) (UniProt P14416); assay: Dopamine D2 receptor (DRD2) small molecule antagonists, cell-based qHTS assay (AID 1963595; active = well fitted inhibition curve with a large enough effect in the signal ratio in the repeat runs, with a control signal flat; the % refers to the signal ratio); details: HEK293-DRD2 cAMP HTRF antagonist mode; series mostly up to 92.4 µM
Summary of the method: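 Readout: HTRF cAMP, cAMP-d2 competing with cellular cAMP for anti-cAMP cryptate, read after 1 h. Cells: DRD2-HEK293. Conditions: 0.1 mM Ro20-1724, 12 nM quinpirole, 200 nM NKH477, 30 min RT.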

[15] = molecular target: 5-hydroxytryptamine receptor 2A (Homo sapiens) (UniProt P28223); assay: 5-hydroxytryptamine receptor 2A (HTR2A) small molecule antagonists, cell-based qHTS assay (AID 1963586); details: HTR2A-CHO cells, DOI-induced calcium flux, fluorescence; series mostly up to 61.5 µM; note: nearly all actives have a fitted effect of over 45% in size; note: potency is the fitted concentration of half-maximal effect
Summary of the method: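 Antagonist-mode intracellular calcium assay: DOI (4 nM) added after 5 min compound pre-incubation at room temperature to dye-loaded HTR2A-CHO cells. Fluorescence followed for 3 min, sampled every second.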

[16] = molecular target: Muscarinic acetylcholine receptor M1 (Homo sapiens) (UniProt P11229); assay: Cholinergic receptor muscarinic 1 (CHRM1) small molecule antagonists, cell-based qHTS assay (AID 1963588); details: CHRM1-CHO antagonist mode, calcium flux fluorescence; series mostly up to 61.5 µM; note: nearly all actives have a fitted effect of over 40% in size
Summary of the method: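 CHRM1-CHO calcium-flux assay, antagonist mode. Cells were seeded 18 h, dye-loaded 1 h at 37 C and given compound for 5 min at RT, then acetylcholine was added at 50nM. FDSS fluorescence was read 3 min; 15 concentrations, three runs.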

[17] = molecular target: Muscarinic acetylcholine receptor M1 (Homo sapiens) (UniProt P11229); assay: Cholinergic receptor muscarinic 1 (CHRM1) small molecule agonists, cell-based qHTS assay (AID 1963589); details: CHRM1-CHO cells, agonist mode, calcium flux fluorescence; series mostly up to 76.8 µM; note: nearly all actives have a fitted effect of over 35% in size
Summary of the method: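 Each compound was tested at 15 concentrations across three independent runs on dye-loaded CHO cells stably expressing human CHRM1, reading intracellular calcium fluorescence kinetically at 1 sec intervals.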

[18] = molecular target: 5-hydroxytryptamine receptor 2A (Homo sapiens) (UniProt P28223); assay: 5-hydroxytryptamine receptor 2A (HTR2A) small molecule agonists, cell-based qHTS assay (AID 1963587); details: HTR2A-CHO cells, calcium flux fluorescence, agonist mode; series mostly up to 76.8 µM; note: nearly all actives have a fitted effect of over 30% in size
Summary of the method: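 HTR2A-CHO cells, plated 18 h at 37 C/5% CO2, dye-loaded 1 h at 37 C; compounds in DMSO added by pin tool (agonist mode). Intracellular calcium flux read as kinetic fluorescence on FDSS over 2 min at 1 s intervals.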

Measured: Potency

5-hydroxytryptamine receptor 2A (Homo sapiens), sequence (P28223 whole entry, looked up): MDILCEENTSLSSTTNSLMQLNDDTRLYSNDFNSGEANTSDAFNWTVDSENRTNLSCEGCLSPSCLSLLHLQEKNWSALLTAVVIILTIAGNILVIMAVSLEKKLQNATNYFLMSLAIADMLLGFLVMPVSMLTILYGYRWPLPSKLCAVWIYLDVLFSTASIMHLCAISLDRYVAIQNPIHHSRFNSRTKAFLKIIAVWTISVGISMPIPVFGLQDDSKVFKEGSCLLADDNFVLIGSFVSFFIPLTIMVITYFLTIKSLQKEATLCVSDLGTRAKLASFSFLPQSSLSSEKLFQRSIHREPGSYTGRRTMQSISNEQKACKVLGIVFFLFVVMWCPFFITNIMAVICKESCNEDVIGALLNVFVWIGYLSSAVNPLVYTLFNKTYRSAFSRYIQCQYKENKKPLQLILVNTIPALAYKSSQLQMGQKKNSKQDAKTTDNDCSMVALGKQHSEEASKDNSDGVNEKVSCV
Gonadotropin-releasing hormone receptor (Homo sapiens), sequence (P30968 whole entry, looked up): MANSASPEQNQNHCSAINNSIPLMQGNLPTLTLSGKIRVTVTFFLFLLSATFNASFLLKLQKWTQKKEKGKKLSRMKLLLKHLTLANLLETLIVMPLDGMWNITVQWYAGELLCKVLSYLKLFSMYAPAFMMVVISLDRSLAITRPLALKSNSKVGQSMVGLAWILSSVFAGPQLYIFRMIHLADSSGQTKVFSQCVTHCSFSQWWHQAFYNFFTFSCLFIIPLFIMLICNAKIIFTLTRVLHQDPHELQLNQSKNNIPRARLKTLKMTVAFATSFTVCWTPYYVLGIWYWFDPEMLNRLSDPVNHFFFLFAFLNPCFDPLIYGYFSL
Muscarinic acetylcholine receptor M1 (Homo sapiens), sequence (P11229 whole entry, looked up): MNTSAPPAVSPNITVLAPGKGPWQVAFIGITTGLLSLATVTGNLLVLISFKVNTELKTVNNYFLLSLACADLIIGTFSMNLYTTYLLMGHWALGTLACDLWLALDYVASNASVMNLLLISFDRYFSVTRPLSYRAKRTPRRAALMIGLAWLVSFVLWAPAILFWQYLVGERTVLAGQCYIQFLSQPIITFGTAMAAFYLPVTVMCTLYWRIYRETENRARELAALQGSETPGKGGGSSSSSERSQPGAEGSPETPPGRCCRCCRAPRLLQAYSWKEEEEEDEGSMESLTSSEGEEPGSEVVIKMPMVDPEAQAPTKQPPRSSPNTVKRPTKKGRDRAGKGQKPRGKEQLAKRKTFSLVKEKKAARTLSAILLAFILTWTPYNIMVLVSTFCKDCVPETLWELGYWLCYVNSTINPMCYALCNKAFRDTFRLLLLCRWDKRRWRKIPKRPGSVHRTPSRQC
KiSS-1 receptor (Homo sapiens), sequence (Q969F8 whole entry, looked up): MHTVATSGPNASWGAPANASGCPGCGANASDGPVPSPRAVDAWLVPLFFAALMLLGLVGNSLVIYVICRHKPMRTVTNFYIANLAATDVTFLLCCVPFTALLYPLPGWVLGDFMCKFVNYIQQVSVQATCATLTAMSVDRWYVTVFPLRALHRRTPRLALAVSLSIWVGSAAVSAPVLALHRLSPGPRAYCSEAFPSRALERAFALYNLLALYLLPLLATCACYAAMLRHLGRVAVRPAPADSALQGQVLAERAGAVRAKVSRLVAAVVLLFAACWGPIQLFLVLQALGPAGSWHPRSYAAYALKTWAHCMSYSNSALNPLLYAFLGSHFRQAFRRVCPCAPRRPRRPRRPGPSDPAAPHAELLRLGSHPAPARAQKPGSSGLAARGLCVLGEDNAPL
D(2) dopamine receptor (Homo sapiens), sequence (P14416 whole entry, looked up): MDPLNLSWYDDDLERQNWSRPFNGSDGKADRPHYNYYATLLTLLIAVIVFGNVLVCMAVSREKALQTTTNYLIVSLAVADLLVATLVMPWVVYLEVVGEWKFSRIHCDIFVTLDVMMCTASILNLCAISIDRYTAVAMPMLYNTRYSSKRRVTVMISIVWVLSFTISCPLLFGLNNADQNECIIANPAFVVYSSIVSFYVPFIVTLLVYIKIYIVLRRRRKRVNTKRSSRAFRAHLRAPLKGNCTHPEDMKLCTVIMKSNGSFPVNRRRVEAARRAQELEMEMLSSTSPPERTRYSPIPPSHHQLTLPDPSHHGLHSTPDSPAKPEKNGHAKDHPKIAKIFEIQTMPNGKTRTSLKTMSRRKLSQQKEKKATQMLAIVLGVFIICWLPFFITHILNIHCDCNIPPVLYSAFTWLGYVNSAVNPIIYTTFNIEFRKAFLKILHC
Beta-2 adrenergic receptor (Homo sapiens), sequence (P07550 whole entry, looked up): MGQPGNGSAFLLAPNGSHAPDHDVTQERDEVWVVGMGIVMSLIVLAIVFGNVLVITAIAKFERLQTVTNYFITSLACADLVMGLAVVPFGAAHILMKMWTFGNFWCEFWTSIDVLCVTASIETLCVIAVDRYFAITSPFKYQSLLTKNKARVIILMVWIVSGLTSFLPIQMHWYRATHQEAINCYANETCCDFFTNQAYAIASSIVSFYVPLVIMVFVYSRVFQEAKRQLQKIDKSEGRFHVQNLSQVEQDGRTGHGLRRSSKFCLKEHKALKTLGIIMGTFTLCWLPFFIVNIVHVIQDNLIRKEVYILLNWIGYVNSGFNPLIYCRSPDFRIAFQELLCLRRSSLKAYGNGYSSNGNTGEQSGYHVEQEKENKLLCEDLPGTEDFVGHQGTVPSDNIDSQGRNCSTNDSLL

O=C1NC(=O)C(c2ccccc2)(c2ccccc2)N1
not listed: [15] | [16] | [17] | [18]
inactive: all other assays above

Cc1cccc(C)c1
not listed: [6] | [18]
inactive: all other assays above

CCCCCC1=CCCC1=O
not listed: [10]
inactive: all other assays above

Cc1ccc(C)c(OCCCC(C)(C)C(=O)O)c1
not listed: [9] | [13] | [15] | [16] | [17] | [18]
inactive: all other assays above

CCO[Si](CCC#N)(OCC)OCC
not listed: [12]
inactive: all other assays above

CC(C)[C@@H]1CC[C@@H](C)C[C@H]1O
not listed: [8]
inactive: all other assays above

Oc1ccc(Cl)cc1Cc1cc(Cl)ccc1O
inactive and 33.5 µM (active): [2]
41.5 µM (active) and inactive: [7]
40.8 µM (active) and inactive: [6]
inactive: [3] | [4] | [5] | [16] | [17] | [13] | [14]
active: [1] 27.8 µM and 61.1 µM | [10] 49.4 µM | [11] 48.6 µM

O=C(c1ccccc1)C(O)c1ccccc1 (stereo not drawn)
inactive and 729 nM (active): [15]
not listed: [14]
inactive: all other assays above

OC1C(O)C(O)C(O)C(O)C1O (stereo not drawn)
inactive: all assays above

CCCCC(CC)C(=O)O (stereo not drawn)
not listed: [6]
inactive: all other assays above

CC(C)c1cccc(C(C)C)c1
inactive: all assays above

F[B-](F)(F)F
inactive and 31.1 µM (active): [1]
inactive: all other assays above

CC1=CCC2CC1C2(C)C (stereo not drawn)
not listed: [10] | [16]
inactive: all other assays above

OCc1cccnc1
inactive: all assays above

O=C(O)c1cc(C(=O)O)cc(S(=O)(=O)O)c1
not listed: [12]
inactive: all other assays above

COc1c(Cl)c(Cl)c(Cl)c(Cl)c1Cl
inactive: all assays above

CCCC(=O)O
not listed: [15] | [17] | [18]
inactive: all other assays above
